ERK EGF block: EGF-driven ERK pathway inhibition; HEK293-V1b, EGF-stimulated phospho-ERK AlphaScreen; Potency, µM (series often up to 11.5 µM), for the others: at the highest dose activity change, negative = inhibition, actives largely listed as inhibitors; actives 0.41% (n = 130,000); AID 1454;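 also: potency is read from the fitted curve at half-maximal effect; plate controls were stimulated vehicle wells for no effect and unstimulated vehicle basal for full effect; nearly all actives have a fitted effect of over 55% in size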
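Cell line HEK293 (stable V1b), low serum overnight. Pretreatment: compound 30 min, 37C. EGF 25 nM, 5 min. Detection: SureFire AlphaScreen, 5 h RT. AC50 via standard Hill equation.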
pERK EGF inh: confirmation of ERK pathway inhibitors under EGF stimulation | shares compounds with ERK EGF block | HEK293 EGF-stimulated ERK phosphorylation, AlphaScreen | Potency, µM (series often up to 57.5 µM), for the others: at the highest dose activity change, negative = inhibition, usual class: inhibitors | actives 60% (n = 60)
cRaf kinase inh: blocks human c-Raf kinase activity | shares compounds with ERK EGF block | c-Raf kinase inhibition, homogeneous biochemical assay | activity change, negative = inhibition, % at 76.9 µM | 70 tested, under 10 active | AID 1728
Target sequence (P04049 whole entry, looked up): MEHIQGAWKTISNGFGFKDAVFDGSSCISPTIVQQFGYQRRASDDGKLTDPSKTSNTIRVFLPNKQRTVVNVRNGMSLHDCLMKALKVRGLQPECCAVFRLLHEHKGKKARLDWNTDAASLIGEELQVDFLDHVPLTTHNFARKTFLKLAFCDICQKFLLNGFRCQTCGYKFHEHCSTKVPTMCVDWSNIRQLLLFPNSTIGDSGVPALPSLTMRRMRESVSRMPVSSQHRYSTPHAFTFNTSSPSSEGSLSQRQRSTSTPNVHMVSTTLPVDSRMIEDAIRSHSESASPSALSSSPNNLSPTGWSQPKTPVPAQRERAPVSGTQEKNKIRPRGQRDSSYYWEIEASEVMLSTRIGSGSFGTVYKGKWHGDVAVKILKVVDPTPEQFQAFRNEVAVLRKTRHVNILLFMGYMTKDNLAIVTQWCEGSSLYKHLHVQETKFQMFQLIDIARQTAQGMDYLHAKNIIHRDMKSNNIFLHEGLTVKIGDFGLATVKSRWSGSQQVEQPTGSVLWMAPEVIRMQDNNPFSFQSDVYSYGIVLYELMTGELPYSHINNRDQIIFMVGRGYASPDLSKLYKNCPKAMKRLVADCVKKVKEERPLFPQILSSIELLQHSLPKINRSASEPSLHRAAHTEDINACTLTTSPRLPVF
MEK1 kinase inh: MEK1 (human) kinase inhibition; homogeneous MEK kinase activity assay, ERK pathway; shares compounds with ERK EGF block; 70 tested, under 10 active; Potency, µM (titrated, usually from 76.9 µM), without a hit: top-dose activity change, negative = inhibition, hits mostly inhibitors
Numbers without * were called inactive; [ ] = dose if it differs, or a comment. The full list was thinned out, with hits kept by preference. Calls follow the shape of the dose curve; as a rule, active = well fitted curve in the direction sought with a large enough effect; inconclusive = small, poorly fitted or top-dose-only effect, or another doubt; inactive = no such curve, though single readings can be large; an effect the other way counts as inactive or inconclusive.

Screening O=[N+]([O-])c1ccc(Nc2ccccn2)c([N+](=O)[O-])c1 returned ERK EGF block -9.5%.
O=C1c2ccccc2C(=O)c2c1cccc2N1CCCC1 was read as ERK EGF block 10µM*, pERK EGF inh 15.8µM*, cRaf kinase inh inconclusive and MEK1 kinase inh inconclusive.
Screening O=C1C=C(Nc2ccccc2)c2ccccc2C1=O returned ERK EGF block -2.7%.
For COCC1C2CC[C@H]3C(OCc4ccc(F)cc4C(F)(F)F)OC[C@]4(C)[C@H]3C2=C(CN4C(=O)OC(C)(C)C)[C@H](C)C1COC (stereo partly drawn) the results were ERK EGF block -0.7%.
`CC(/C=C/c1ccccc1)=N/NC(=O)c1cc([N+](=O)[O-])cc([N+](=O)[O-])c1` gave ERK EGF block 29.4%.
`O=C(O)C1OC(O)C(O)C(O)C1O` (stereo not drawn) gave ERK EGF block 7.2%.
For COc1ccc2c(c1)O[C@@H](c1ccc3c(c1)OCO3)[C@H](OC(=O)Nc1ccc(C)c(Br)c1)C2=O the results were ERK EGF block -13.5%.
For CN(C)c1ccc(-c2ccc3ncnc(NCc4ccccc4)c3c2)cc1 the results were ERK EGF block 8.91µM*, pERK EGF inh 11.2µM*, cRaf kinase inh inconclusive and MEK1 kinase inh 0.0%.
For CCCC[C@@H]1C[C@H]1C(NC(=O)Cc1ccccc1)c1ccc(Cl)cc1 (stereo partly drawn) the results were ERK EGF block -4.7%.
`CCc1cc2c(=O)c(-c3ccc4c(c3)OCCO4)coc2cc1OS(C)(=O)=O` gave ERK EGF block -2.1%.
COc1cc2ncnc(NCc3cccc(Cl)c3)c2cc1OC was read as ERK EGF block 0.447µM*, pERK EGF inh 1.78µM*, cRaf kinase inh inconclusive and MEK1 kinase inh 1.3%.
For COc1ncc2nc(-c3ccc(Cl)cc3)c(=O)n(C[C@H]3CCCO3)c2n1 the results were ERK EGF block 17.1%.
O=C1CCC=C1C(O)c1ccccc1 (stereo not drawn) was read as ERK EGF block -8.2%.
`C=CCNC(=S)NNC(=O)CC12CC3CC(CC(C3)C1)C2` gave ERK EGF block -6.7%[57.5 µM].
For Cc1cccc(CNc2ncnc3ccc(-c4c(C)noc4C)cc23)c1 the results were ERK EGF block 10.0%.
For CNC(=O)[C@H]1O[C@H](n2cnc3c(NCc4cccc(I)c4)nc(Cl)nc32)[C@@H](O)[C@@H]1O the results were ERK EGF block -1.6%.
For Cc1cc(N/N=C/c2ccc(O)cc2O)nc(-n2nc(C)cc2C)n1 the results were ERK EGF block -2.8%.
For CCOC(=O)c1nc2ccccc2nc1C the results were ERK EGF block 2.3%.
`CS(=O)(=O)CCNCc1nc(-c2ccc3ncnc(Nc4ccc(OCc5cccc(F)c5)c(Cl)c4)c3c2)cs1` gave ERK EGF block 1µM*, pERK EGF inh 0.708µM*, cRaf kinase inh -9.6 and MEK1 kinase inh -13.2%.
For COc1cccc(-c2oc3ccccc3c(=O)c2O)c1 the results were ERK EGF block 15.8%.
`CC1(C)OC(c2ccccc2)=C/C(=C/C=C2C(=O)c3ccccc3C2=O)O1` gave ERK EGF block inconclusive, pERK EGF inh inconclusive, cRaf kinase inh -12.1 and MEK1 kinase inh -6.6%.
CCOC1=NN(c2ncc(C(F)(F)F)cc2Cl)C(=O)/C1=C/N(C)C was read as ERK EGF block 4.7%.
Screening COCCn1c(=O)c(-c2cc(F)cc(F)c2)nc2cnc(Oc3ccc(OC)cc3)nc21 returned ERK EGF block 6.9%.
CN(C)/C=C1\C(=O)ON=C1c1ccccc1 was read as ERK EGF block 3.1%.
COc1ccc2c(c1)C(=O)[C@H](OC(=O)NCCc1ccc(OC)c(OC)c1)[C@@H](c1ccc(OC)c(Br)c1)O2 was read as ERK EGF block -8.5%.
For CC(=O)Nc1ccc(S(=O)(=O)N2c3ccccc3C(C)=CC2(C)C)cc1 the results were ERK EGF block 1.5%.
Screening Cc1nc(NCc2ccccc2)c2nc(-c3ccccc3)n(CCCN3CCCCC3C)c2n1 (stereo not drawn) returned ERK EGF block -9.8%.
`COC(=O)N1[C@H](Cc2ccccc2)C=C[C@]1(C)C(=O)NCc1ccc(N(C)C)cc1` gave ERK EGF block -1.8%.
For CC(=O)N1CCC(=NNc2nc3ccccc3s2)CC1 the results were ERK EGF block inconclusive, pERK EGF inh inconclusive, cRaf kinase inh inconclusive and MEK1 kinase inh -3.9%.
